Screening data (PubChem BioAssay)
Only a sample is shown.
aSyn 5UTR act – Activators working through SNCA 5'UTR binding (MLPCN); alpha-synuclein 5'UTR reporter, activators screen; AID 1814; 7.1% of 300,000 active; activity score, % (tested at 7.5 µM), hits read low; in the data active = activity score below about -60%
* hit, by the source's call.

SMILES	aSyn 5UTR act
NC(=O)C1=C[C@H](C2CCCCC2)C[C@H](OCc2ccc(CO)cc2)O1	-98*
c1ccc(Nc2scc(-c3ccccc3)[n+]2Cc2ccco2)cc1	-222*
COc1ccc(NC(=O)c2ccc(Oc3ncccn3)cc2)cc1	-84*
COc1cc(O)oc1C=Nc1ccc(C(=O)O)cc1	-91*
C(=N\N=C\c1cccs1)/c1cccs1	-178*
O=C1c2ccccc2CN1CCSC(=S)N1CCSCC1	-109*
Brc1ccc(-c2nnc(Cc3ccccc3)o2)cc1	-169*
CSC(=CC(=O)c1ccccc1)SC	-77*
O=C(Nc1ccc(F)c([N+](=O)[O-])c1)c1ccc2c(c1)OCCO2	-138*
COc1ccccc1NC(=O)C(=O)Nc1ccccn1	-167*
COC(=O)c1c(C)[nH]c(C(=O)OCc2ccc(F)cc2)c1C	-189*
COc1ccc(CCNc2nc3ccccc3n3nnnc23)cc1OC	-106*
CNC(=O)c1ccc(NC(=O)/C=C/c2cccc(F)c2)cc1	-98*
CC(=O)c1cccc(NC(=O)c2cnn3ccccc23)c1	-106*
COc1ccc2c(c1)CCc1c-2n[nH]c1C(=O)NCCC(C)C	-71*
CC1(C)CC(=O)C(C=Nc2ccc3c(c2)OCO3)=C(O)C1	-71*
CC#CC(=O)N1CCC(CCc2ccccc2)(C(=O)OCC)CC1	47
COc1cccc(/C(N)=N/OC(=O)Cc2ccccc2[N+](=O)[O-])c1	-77*
COC(=O)c1ccccc1NC(=O)c1noc2c1CCCC2	-79*
COc1ccc(NC(=O)Nc2ccc(C(C)C)cc2)cc1	-75*
Cc1cc(C)n2cc(-c3ccc(Cl)cc3)c(C(=O)O)c2n1	-99*
Clc1ccc(-c2nc(-c3ccncc3)no2)c(Cl)c1	-104*
Cc1cc(NC(=O)c2ccccc2)c(Cl)cc1N	64
CC(Cc1ccccc1)NC(=O)c1ccc([N+](=O)[O-])cc1 (stereo not drawn)	-90*
O=C(Nc1cccs1)Nc1ccccc1Cl	-71*
SMILES	aSyn 5UTR act
O=C(Nc1ccc(N2CCN(Cc3ccccc3)CC2)cc1)c1ccco1	-86*
CN(C)c1ccc(/C=N/Nc2nc3ccccc3o2)cc1	67
COc1ccc(NS(=O)(=O)c2cc(NC(=O)c3ccc(C)o3)ccc2N2CCCCC2)cc1	-62*
O=C(NCc1ccccc1)c1cccc(COc2cc(Cl)ccc2Cl)c1	-143*
CCOC(=O)C1=C(c2ccccc2)OC(N)=C(C#N)C1C(C)C (stereo not drawn)	-103*
C=CCNC(=O)c1ccc(-c2nc(-c3ccccc3)cs2)cc1	-102*
CCn1nnc(NC(=O)c2ccc(-c3ccccc3[N+](=O)[O-])o2)n1	-90*
CC(C)OC(=O)c1ccc(NC(=O)c2ccccc2)cc1	-78*
COc1cccc(-c2cc(C(=O)NCc3ccco3)no2)c1	-97*
Cc1ccc(NC(=O)c2cccnc2)cc1C	-104*
FC(F)(F)c1cnc(COc2ccc(Cl)cc2Cl)c(Cl)c1	-82*
CCOC(=O)c1ccc(NC(=O)Nc2ncccc2C)cc1	-102*
CSc1ccccc1NC(=O)c1cnc2scc(C)n2c1=O	-108*
O=[N+]([O-])c1ccc2nc(-c3ccc(Cl)cc3)n(OCc3ccccc3)c2c1	-243*
COc1ccc(C(=O)Nc2nc3ccccc3[nH]2)cc1	71
N=c1oc2c3c4c(cc2cc1C(=O)Nc1ccccc1)CCCN4CCC3	-276*
COc1ccc(C2=NN(CN3C(=O)C(=O)c4ccccc43)C(c3ccc(Br)cc3)C2)cc1 (stereo not drawn)	-115*
COc1ccc(SC[C@H](CC(C)C)N2CCN(C)CCC2=O)cc1	-86*
COc1ccc(NC(=O)C2C3CC/C=C\CCC32)cc1 (stereo not drawn)	-141*
O=C(COC(=O)CNC(=O)c1cccs1)Nc1ccccc1C(F)(F)F	-95*
COc1ccccc1OCCCCOc1ccccc1F	-71*
COc1ccc2nc(N3CCOCC3)cc(C)c2c1	-79*
Cc1ccc(C)c(NC(=O)COC(=O)c2cccc3c2C(=O)c2ccccc2C3=O)c1	55
COc1cccc(CNC(=O)CN2C(=O)CSc3ccc(S(=O)(=O)N4CCCCC4)cc32)c1	-160*
CC(=O)Nc1ccc(/C=N/Nc2nc3ccccc3[nH]2)cc1	-101*
SMILES	aSyn 5UTR act
Cc1cc(NC(=O)c2cccc(Oc3ccccc3)c2)n[nH]1	-109*
Cc1ccccc1OCCN1C(=O)c2ccccc2C1=O	-93*
O=C(Nc1ccc(Cl)cc1C(F)(F)F)c1ccc(Cl)cc1	-104*
CC(=O)c1cccc(NC(=O)c2ccc3ccccc3c2)c1	-145*
Fc1ccc(-c2nc3c(Cl)cc(C(F)(F)F)cn3c2Cl)cc1	-111*
COc1ccc2nc(N3CCCCC3)c(C#N)cc2c1	-110*
Cc1cc2nc(-c3ccc(SCC(=O)N4CCc5ccccc54)nc3)[nH]c2cc1C	-220*
CN1CCc2c(sc(NC(=O)c3ccc4ccccc4c3)c2C(N)=O)C1	-108*
